Screens deposited in PubChem BioAssay by National Center for Advancing Translational Sciences (NCATS).
A selection: hits, their analogues and other compounds. The true share with any hit is near 1.2%.
TSG101-PTAP inh: blocks PTAP/TSG101 interaction to inhibit HIV-1 budding; 340,000 tested, under 10 active; Fluorescence polarization, FITC-PTAP peptide / Tsg101 binding; Q99816; AID 493005; Potency, µM (highest dose often 115 µM), actives largely listed as inhibitors; active = well fitted inhibition curve with a large enough effect in the main read-out, with a control signal flat, not every such curve was filed as active; inconclusive = small, poorly fitted or top-dose-only effect, or effect the other way, or a change in a side signal; inactive = no such curve, though single readings can be large or run the other way
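Steps: Tsg101 binding domain dispensed (10 uM final), compounds pinned in DMSO, FITC-labeled PTAP-motif peptide added (50 nM final); after 20 min binding at room temperature, polarization measured.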
KCNH2 3.1 inh: inhibitors of human KCNH2 3.1 potassium channel isoform | AID 720553 | actives 0.95% (n = 340,000) | U2OS KCNH2 3.1, thallium flux FluxOr; active compounds read low | activity change, % (tested at about 1.8 µM);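 active = maximum activity change below -70%; inconclusive = maximum activity change from -70% to -50%; inactive = maximum activity change above -50%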;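 also: thallium influx rate constant from kinetic fluorescence after stimulation buffer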
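Measured as rate of thallium-driven FluxOr signal in transduced U2OS cells carrying the 3.1 channel, read kinetically for 2 min upon stimulation; values are rate constants scaled to DMSO control wells.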
hERG WT inh: inhibitors of human wildtype KCNH2 potassium channel; Q12809; U2OS, BacMam KCNH2, thallium flux FluxOr; active compounds read low; activity change, % at 1.84 µM; actives 0.37% (n = 340,000); AID 720551;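 active = maximum activity change below -70%; inconclusive = maximum activity change between -70% and -50%; inactive = maximum activity change above -50%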
Target sequence (Q12809 whole entry, looked up): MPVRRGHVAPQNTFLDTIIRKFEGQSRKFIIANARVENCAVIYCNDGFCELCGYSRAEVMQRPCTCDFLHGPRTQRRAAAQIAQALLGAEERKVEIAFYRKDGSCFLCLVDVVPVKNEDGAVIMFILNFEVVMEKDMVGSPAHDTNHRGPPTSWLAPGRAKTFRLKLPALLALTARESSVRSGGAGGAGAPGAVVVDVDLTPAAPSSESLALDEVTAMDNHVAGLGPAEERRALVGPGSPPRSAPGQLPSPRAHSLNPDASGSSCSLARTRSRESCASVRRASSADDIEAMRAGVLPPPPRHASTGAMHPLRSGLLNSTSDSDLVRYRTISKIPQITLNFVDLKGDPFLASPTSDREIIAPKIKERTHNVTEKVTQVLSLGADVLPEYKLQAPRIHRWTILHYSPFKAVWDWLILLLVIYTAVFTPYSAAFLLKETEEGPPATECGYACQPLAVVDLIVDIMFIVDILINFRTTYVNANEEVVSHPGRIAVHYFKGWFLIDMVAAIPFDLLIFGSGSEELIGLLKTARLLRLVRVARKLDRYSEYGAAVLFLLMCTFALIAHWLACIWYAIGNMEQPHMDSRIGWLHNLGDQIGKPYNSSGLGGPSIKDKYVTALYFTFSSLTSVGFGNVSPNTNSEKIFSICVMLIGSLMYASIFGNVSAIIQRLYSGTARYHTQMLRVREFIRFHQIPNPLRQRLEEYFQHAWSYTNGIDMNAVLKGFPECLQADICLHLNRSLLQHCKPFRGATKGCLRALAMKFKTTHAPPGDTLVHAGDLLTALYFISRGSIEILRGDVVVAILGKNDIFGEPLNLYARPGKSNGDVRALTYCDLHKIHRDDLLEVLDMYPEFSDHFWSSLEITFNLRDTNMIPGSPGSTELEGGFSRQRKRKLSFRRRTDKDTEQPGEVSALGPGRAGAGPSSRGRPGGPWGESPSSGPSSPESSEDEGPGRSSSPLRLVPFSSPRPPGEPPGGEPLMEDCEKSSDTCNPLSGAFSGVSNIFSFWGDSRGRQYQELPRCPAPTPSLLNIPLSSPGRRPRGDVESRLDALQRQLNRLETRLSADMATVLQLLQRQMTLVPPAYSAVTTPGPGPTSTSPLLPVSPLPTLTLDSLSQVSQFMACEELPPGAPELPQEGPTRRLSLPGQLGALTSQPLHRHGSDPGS
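U2OS cells transduced with wild-type KCNH2 virus are loaded with FluxOr dye for 45 min, and thallium flux is measured in kinetic reads before and after stimulation buffer. Rate constants are normalized to DMSO controls.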
Tb PFK inh: T. brucei PFK enzyme inhibition | T. brucei PFK, ADP-Glo luminescence | Potency, µM (series often up to 57.5 µM), actives largely listed as inhibitors | AID 485367 | O15648 | actives 0.17% (n = 330,000); active = well fitted inhibition curve with a large enough effect; inconclusive = small, poorly fitted or top-dose-only effect, or effect the other way; also: nearly all actives have a fitted effect of over 60% in size
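1.25 nM PFK with 0.5 mM F6P and 0.1 mM ATP in 0.1 M TEA pH 8.0, 5 mM MgCl2, incubated 45 min at room temperature; ADP measured by ADP-Glo luminescence; compounds titrated up to 57 uM.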
Large screens that a line does not name were inactive.

CC1CCCC(C)N1CCCNC(=O)c1ccc2nc(N3CCOCC3)sc2c1 (stereo not drawn)	none
Cn1cc(CN2CCC(n3nccc3NC(=O)c3ccccc3Cl)CC2)cn1	none (no result: TSG101-PTAP inh)
Cc1cccc(Cn2c(O)c(N=NC(=S)Nc3ccccc3F)c3ccccc32)c1	KCNH2 3.1 inh -90.8 (no result: hERG WT inh)
Cc1ccc(NC(=O)CSc2ccc(C(N)=O)cc2[N+](=O)[O-])cc1C	KCNH2 3.1 inh -77.5
CCS(=O)(=O)N1CCC(C(=O)Nc2cccc(F)c2)CC1	none
COc1cccc(C(=O)CN2C3=NCCCN3c3ccccc32)c1	KCNH2 3.1 inh -93
N#Cc1ccc2c(c1)C[C@]1(c3ccsc3)Oc3c(c(=O)oc4ccccc34)C2O1	none (no result: TSG101-PTAP inh, KCNH2 3.1 inh, hERG WT inh)
CCCCCCN1C[C@H](O)[C@@H](n2cc(C3CC3)nn2)C[C@@H]1c1ccc(C)cc1	none (no result: TSG101-PTAP inh, Tb PFK inh)
CC(C)(C)C1CCc2onc(C(=O)Nc3ccc4c(c3)OCO4)c2C1 (stereo not drawn)	none
CC(C)CN1CCC(=O)N([C@H](COc2ccccc2)c2ccccc2)CC1	KCNH2 3.1 inh -100
CCCCOc1ccc(C(=O)N/C(=C\c2cccc([N+](=O)[O-])c2)C(=O)OCc2ccco2)cc1	KCNH2 3.1 inh -75
O=C(Nc1ccc(C(=O)N2CCCCC2)cc1)c1ccccc1Br	none (no result: Tb PFK inh)
Cc1ccc(C(=O)N/C(=C\c2ccc(-c3ccc(Br)cc3)o2)C(=O)NCCCN(C)C)cc1	hERG WT inh -80.3
O=S(=O)(c1ccc(F)cc1)N1CCN(CC(O)COCc2cccs2)CC1 (stereo not drawn)	KCNH2 3.1 inh -78.0
O=C(Cn1nnc(-c2ccc(OCc3ccccc3F)cc2)n1)N1CCOCC1	KCNH2 3.1 inh -90
CCOc1ccc(C2NC(=O)CCC2[N+](=O)[O-])cc1 (stereo not drawn)	none
Cc1ccc(OCCn2cc(/C=N/NC(=O)c3ccncc3)c3ccccc32)cc1	TSG101-PTAP inh inconclusive, hERG WT inh -187
CC(C)CCn1cnc2c(cnn2-c2ccc(F)cc2)c1=O	KCNH2 3.1 inh -136.7, hERG WT inh -181.2
O=C(Nc1ccc(F)cc1F)c1ccco1	KCNH2 3.1 inh -77 (no result: Tb PFK inh)
Cn1c(C(=O)N2CCN(c3ccc([N+](=O)[O-])cc3)CC2)cc2c(=O)[nH]c3ccccc3c21	KCNH2 3.1 inh -96, hERG WT inh -71
O=C(c1cc(COc2ccc(F)c(F)c2)on1)N1CCN(C2CCCCC2)C(=O)C1	KCNH2 3.1 inh -125.4
CCCCOc1ccc(C(=O)N/C(=C\c2ccc(OC)cc2)C(=O)OCc2ccco2)cc1	none
C[C@H](CO)N1C[C@H](C)[C@@H](CN(C)C(=O)Nc2ccc3c(c2)OCO3)Oc2c(NC(=O)Nc3ccc(C(F)(F)F)cc3)cccc2C1=O	none
O=C(Nc1ccc(F)cc1F)c1cc(-c2ccco2)on1	none
Cc1ccc([C@H]2C[C@H](O)[C@@H](n3cc(-c4ccc(F)cc4)nn3)CN2CC2CCCCC2)cc1	none (no result: TSG101-PTAP inh, Tb PFK inh)
O=C(c1ccc(Cn2cc(Cl)c([N+](=O)[O-])n2)cc1)N1CCN(Cc2ccccc2)CC1	none
C=C(C)C(=O)Nc1cccc(C2=NOC3(C2)C[C@@H](C(N)=O)N(C(=O)C2(C)CC2)C3)c1 (stereo partly drawn)	Tb PFK inh 1.51µM
Cc1ccc(S(=O)(=O)N2CCCC2)cc1C(=O)Nc1ccc(-n2cnnn2)cc1	none
CSc1ccc(CN2CCC(n3nccc3NC(=O)c3ccccc3C)CC2)cc1	KCNH2 3.1 inh -123, hERG WT inh -126
CCCCn1c(SCC(=O)c2c(N)n(C3CC3)c(=O)[nH]c2=O)nc2cc(S(N)(=O)=O)ccc21	none
CC(C)OCCCNC(=O)C1CCC(CNS(=O)(=O)c2ccccc2)CC1 (stereo not drawn)	KCNH2 3.1 inh -85.0
COc1ccc(Br)cc1CN(C)CC(O)COc1ccc(Br)cc1 (stereo not drawn)	KCNH2 3.1 inh -74.7
Cc1cc(C)cc(-n2ncc3c2CCCC3NC(=O)c2csnn2)c1 (stereo not drawn)	none
CN1/C(=C\C(=O)C[n+]2ccc3ccccc3c2)C(C)(C)c2ccccc21	none
COc1ccc(CCN(C)C(=O)CSc2ncnc3sccc23)cc1OC	none
COc1ccc(-c2nc[nH]c2[N+](=O)[O-])cc1	none
O=C(CSc1ccc(Cl)cc1)N1CCN(c2ncc(C(F)(F)F)cc2Cl)CC1	KCNH2 3.1 inh -124.3
O=C(c1ccc([N+](=O)[O-])cc1)N(Cc1ccc(Br)cc1)N1C(=O)CCCC1=O	KCNH2 3.1 inh inconclusive, hERG WT inh -84
O=c1c2cn[nH]c2nc(SCc2c(F)cccc2F)n1-c1ccc(Cl)cc1	hERG WT inh -230
O=C(Nc1ccnn1C1CCN(Cc2ccccc2)CC1)C1CCCC1	none
Cc1ccc(C(=O)c2c3ccc(C(F)(F)F)cc3[n+]([O-])n2CCCN)cc1	KCNH2 3.1 inh -85
COc1ccccc1NC(=O)C(C)OC(=O)CSCC(=O)Nc1ccc(C)cc1C (stereo not drawn)	KCNH2 3.1 inh -74
O=c1[nH]cc(CN2CCOCC2)c(=O)[nH]1	KCNH2 3.1 inh -81.8 (no result: Tb PFK inh)
Cc1ccccc1N(C)C(=O)C1CCCN(c2ncnc3c2nc2n3CCCCC2)C1 (stereo not drawn)	none
Cc1ccc(OCC(=O)N2N=C(c3ccc(Cl)cc3)CC2c2ccco2)c([N+](=O)[O-])n1 (stereo not drawn)	KCNH2 3.1 inh -91.0, hERG WT inh -72.4
C[C@@H]1CN([C@@H](C)CO)C(=O)c2cc(NC(=O)C3CC3)ccc2O[C@@H]1CN(C)C(=O)NC1CCCCC1	KCNH2 3.1 inh -100
CN(C)CCNC(=O)/C(=C/c1ccc(-c2ccc(Cl)cc2)o1)NC(=O)c1ccccc1	KCNH2 3.1 inh -91.2
CC(C)c1ccc(NC(=O)C2CCCCN2S(=O)(=O)c2ccccc2)cc1 (stereo not drawn)	none
OCCNCc1ccc(OCc2ccc(Cl)cc2Cl)cc1	KCNH2 3.1 inh -83.7
C[C@@H]1CN([C@@H](C)CO)C(=O)CCCn2nncc2CO[C@H]1CN(C)C(=O)c1ccc2ccn(C)c2c1	none (no result: TSG101-PTAP inh, Tb PFK inh)
Cc1ccc(C(=O)N/C(=C\c2ccc(-c3cccc([N+](=O)[O-])c3)o2)C(=O)NCCCN(C)C)cc1	none
CCCC(=O)N1CCN(c2ccc([N+](=O)[O-])cc2Cl)CC1	none
O=C(NCCCCl)C1CC(=O)N(CCc2ccc(F)cc2)C1 (stereo not drawn)	none
CCN(CC)C(=O)Cn1cc([N+](=O)[O-])cc1[N+](=O)[O-]	none (no result: Tb PFK inh)
CCc1ccc(NC(=O)[C@H](NC(=O)[C@@H]2Cc3ccccc3CN2)c2ccccc2)cc1	hERG WT inh -88
CCCCCC(=O)N1CC2(CC(c3cccc(NC(=O)COc4ccc(Cl)cc4)c3)=NO2)C[C@@H]1C(N)=O (stereo partly drawn)	KCNH2 3.1 inh -74.4, hERG WT inh -90.9
Fc1ccccc1C1c2[nH]c3ccccc3c2CCN1Cc1cccn1-c1ncccn1 (stereo not drawn)	KCNH2 3.1 inh -71
O=C(COc1ccc2ccc(=O)oc2c1)Nc1cccc(S(=O)(=O)N2CCCCC2)c1	none
COc1ccc(C(=O)CSc2nccn2C)c(OC)c1	none
Cc1cn2c(-c3ccncc3)nnc2s1	none
